# Results taken from PubChem BioAssay AID743446 (Broad Institute, 2014).
# Results with a measured potency or affinity are listed apart. Active and inactive are the calls of the source. The rule behind the calls is not given here.
# Assay: HEK293 cell cytotoxicity, dose response, cytotoxicity control, plate reader, cherry-picked samples (AID 743446)
# Conditions: stronger effect = lower value; at 26 µM unless noted
row,Structure (SMILES),max activity
1,COc1ccc(OCC(=O)Nc2nccs2)cc1,15.2% [at 1.6 µM] (inactive)
2,Cc1cc(Cl)ccc1OCCCC(=O)Nc1cc(S(=O)(=O)N2CCOCC2)ccc1N1CCOCC1,-21.8% [at 0.1 µM] (inactive)
3,Cc1ccc(S(=O)(=O)N2[C@@H](CO)CO[C@H]2CC(=O)OCc2ccccc2)cc1,42.9% [at 12 µM] (inactive)
4,Cc1ccc(S(=O)(=O)N(C)C[C@H]2Oc3c(cccc3N(C)C)C(=O)N([C@@H](C)CO)C[C@@H]2C)cc1,10.6% [at 6 µM] (inactive)
5,O=C(O)c1ccc(Nc2nc3c(s2)CCCC3)cc1,49.8% [at 12 µM] (inactive)
6,Cc1ccc2nc(-c3ccc(NC(=O)C4CCCO4)cc3)[nH]c2c1 (centres undefined),41.8% (inactive)
7,O=C(O)c1ccc(N/N=C/c2ccc3ncccc3c2)cc1,14.9% [at 12 µM] (inactive)
8,C[C@H](CO)N1C[C@H](C)[C@H](CN(C)C(=O)Nc2cccc3ccccc23)OCCCC[C@H](C)Oc2ccc(NC(=O)CCC(F)(F)F)cc2C1=O,78.9% (inactive)
9,Cc1ccc(CNS(=O)(=O)c2ccc3c(c2)CCN3C(=O)CCCC(=O)O)cc1,14.5% [at 6 µM] (inactive)
10,Cc1ccc(C(=O)n2nc(-n3cccc3)c3c(C)cc(C)nc32)cc1,-22.4% [at 6 µM] (inactive)
11,COc1ccccc1N/C=C/c1onc(C)c1[N+](=O)[O-],-8.08% [at 0.8 µM] (inactive)
12,COc1ccc(S(=O)(=O)Nc2ccc3c(c2)C(=O)N([C@H](C)CO)C[C@H](C)[C@H](CN(C)S(=O)(=O)c2ccc(F)cc2)OCCCC[C@@H](C)O3)cc1,-23.7% [at 12 µM] (inactive)
13,CSc1ccc(NC(=O)Nc2cc(C)ccn2)cc1,12.9% [at 0.05 µM] (inactive)
14,C[C@H](CO)N1C[C@H](C)[C@H](CN(C)C(=O)Nc2ccc3c(c2)OCO3)OCCCC[C@H](C)Oc2ccc(NC(=O)C3CCCCC3)cc2C1=O,17.6% (inactive)
15,O=C(Nc1cccnc1)c1cc(-c2ccc3c(c2)OCO3)on1,26.9% [at 12 µM] (inactive)
16,C[C@H](CO)N1C[C@H](C)[C@H](CN(C)C(=O)Nc2ccc(F)cc2)OCCCC[C@H](C)Oc2ccc(NC(=O)NC3CCCCC3)cc2C1=O,38.8% [at 12 µM] (inactive)
17,CCCCCc1ccc(-c2ccc(C(=O)O)cc2)nc1,34.4% [at 0.8 µM] (inactive)
18,CCc1ccc2ncc(S(=O)(=O)c3ccc(C)c(C)c3)c(N3CCCC3)c2c1,19.3% [at 0.38 µM] (inactive)
19,O=C(Nc1cc(S(=O)(=O)Nc2ccccc2Cl)ccc1O)c1ccc(F)cc1F,-13.9% [at 0.8 µM] (inactive)
20,O=C(c1ccccc1)N1CCSc2sccc2C1=O,36.7% (inactive)

row,Structure (SMILES),max activity
1,CO[C@@H]1CN(C)C(=O)c2cc(NC(C)=O)ccc2OC[C@@H](C)N(Cc2ccc(F)cc2)C[C@@H]1C,59.8% [at 0.05 µM] (inactive)
2,C[C@@H]1CN([C@@H](C)CO)S(=O)(=O)c2ccc(C3=CCCC3)cc2O[C@H]1CN(C)C(=O)c1ccccc1,11.7% [at 0.1 µM] (inactive)
3,Cc1cc(C(=O)CN2C(=O)c3ccccc3S2(=O)=O)c(C)n1C(C)C,-20.6% [at 3 µM] (inactive)
4,CC(C)(C)c1ccc(Cn2c(=O)cnc3ccccc32)cc1,-26.8% [at 12 µM] (inactive)
5,COc1ccc(S(=O)(=O)Nc2ccc3c(c2)C(=O)N([C@@H](C)CO)C[C@@H](C)[C@H](CN(C)C(=O)Nc2cccc4ccccc24)OCCCC[C@H](C)O3)cc1,35.8% [at 12 µM] (inactive)
6,CC(=O)N1CCCCN2[C@H](CO)[C@H](c3ccc(-c4cccc(C)c4)cc3)[C@@H]2C1,30.5% [at 1.6 µM] (inactive)
7,Cc1csc(NC(=O)c2cnc3ccccc3n2)n1,87.3% (inactive)
8,O=C1CC(c2ccc3c(c2)OCO3)Sc2nc3ccccc3n21 (centres undefined),-8.84% [at 0.38 µM] (inactive)
9,Cc1c(NC(=O)c2cccc(NC(=O)COc3ccccc3C#N)c2)c(=O)n(-c2ccccc2)n1C,-14.7% [at 3 µM] (inactive)
10,Cc1noc(C)c1S(=O)(=O)Nc1cccc2c1O[C@H](CN(C)C(=O)Nc1ccc(F)cc1)[C@H](C)CN([C@H](C)CO)C2=O,-6.26% (inactive)
11,O=C(Nc1nc2c(s1)CCCC2)C1COc2ccccc2O1 (centres undefined),55.6% [at 0.05 µM] (inactive)
12,CCCCN(Cc1ccccc1)S(=O)(=O)c1cc2c(cc1Br)CC(C)N2C(C)=O (centres undefined),18.2% [at 0.38 µM] (inactive)
13,Cc1ccccc1S(=O)(=O)N1[C@H](C#N)[C@H](c2ccc(C#CC3CCCCC3)cc2)[C@H]1CO,29.2% [at 3 µM] (inactive)
14,C[C@H](CO)N1C[C@H](C)[C@H](CN(C)C(=O)Nc2ccc(F)cc2)OCCCC[C@H](C)Oc2ccc(NC(=O)C3CCCCC3)cc2C1=O,-10.8% [at 6 µM] (inactive)
15,COc1ccc(S(=O)(=O)N2CCCCN3[C@H](CO)[C@H](c4ccc(-c5cccnc5)cc4)[C@@H]3C2)cc1,-10.9% [at 12 µM] (inactive)
16,N#C[C@@H]1[C@H](c2ccc(C#CC3CCCCC3)cc2)[C@@H](CO)N1S(=O)(=O)c1ccccc1,39.8% [at 12 µM] (inactive)
17,Cc1ccc(-n2nnc(-c3nccn3C)n2)cc1,-39% (inactive)
18,COc1cccc(-c2ccc(C3[C@@H]4CN(C(=O)C5CC5)C[C@H]3N4)cc2)c1 (some centres undefined),15.1% [at 3 µM] (inactive)
19,O=C(Nc1ccc(Cl)cc1)Nc1cccc(C(=O)O)c1,-10.1% (inactive)
